We go through five compounds from PubChem BioAssay.

Experiment [1] is described as follows: reducers of endogenous Her2 protein level, primary screen, SKBR3 breast tumor cells, AlphaScreen, ATP viability (AID 461;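 active = Her2 level under about 52% in both replicate screens, with viability over 70% of control, limit read from the data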;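 as to Her2 level: lower value means less Her2 protein in the cells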;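 as to viability: percent of carrier control wells set as 100% viability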). The note with it: 18-24 h, measured here: SKBR3 viability, ATP luminescence, at 10 µM.
In experiment [2] the target is Receptor tyrosine-protein kinase erbB-2 (Homo sapiens) (UniProt P04626). The description is as above. The note with it: 18-24 h, at 10 µM, stronger effect = lower value.
Experiment [3] is described as follows: SK-BR-3 cell growth inhibitors, pilot screen, 24 h, human (AID 572;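 active = viability at or below 10% of carrier control in both of two separate runs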;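 also: compound exposure lasted between 18 and 24 h rather than exactly 24 h; 100% = carrier-treated control wells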). As to conditions: SK-BR-3 viability, CellTiter-Glo luminescence, at 10 µM, stronger effect = lower value.
Experiment [4] is described as follows: HUVEC growth inhibition – cell-based, human, primary screen (AID 575;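 active = viability at or below 30% in both replicate assays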;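 also: 100% = median of untreated cell wells with 0.1% DMSO on each plate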). The note with it: HUVEC proliferation, CellTiter-Glo luminescence, 72 h; at 10 µM; stronger effect = lower value.
A short description of experiment [5]: growth inhibitors of H69AR lung tumor, primary screen, human, duplicate replicates (AID 580).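 Also: 100% = mean luminescence of untreated wells and 0% = no signal.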 The note with it: H69AR lung tumor cells viability, ATP luminescence, 72 h; at 10 µM; stronger effect = lower value.
Experiment [6] in a line: reversal of MRP1-mediated doxorubicin resistance, pilot screen, H69AR cells, doxorubicin co-treatment (AID 601;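 active = viability loss from added drug above about 55%, and viability with drug at most 40%, in both replicates, limit read from the data, passing the limit was not always enough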). As to conditions: CellTiter-Glo, 72 h, at 10 µM; for differential viability (reversal): stronger effect = higher value.
The nature of experiment [7]: 384-well plate pilot, post-Golgi transport modulator project, inhibition of yeast transport mutant growth (AID 636; in the data active = inhibition above about 31%). The note with it: absorbance 615 nm, about 18 h, stronger effect = higher value.
Experiment [8] can be described thus: growth suppression of yeast trafficking mutant, preliminary HTS, modulators of trafficking downstream of Golgi apparatus project, 1536-format plate, OD 615 nm (AID 637; in the data active = inhibition above about 30%). The note with it: yeast transport mutant growth, absorbance 615 nm, 18 h; stronger effect = higher value.
The nature of experiment [9]: OD615 S. cerevisiae growth inhibition, permissive medium, pilot counter-assay, permissive growth control for S. cerevisiae lifespan shortening project (AID 705;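 active = growth inhibition above 25% in both replicates, a cutoff set 3 SD above the mean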). As to conditions: OD615, 24 h, at 10 µM, stronger effect = higher value.
Experiment [10] is described as follows: Restrictive medium S. cerevisiae growth inhibition, OD615, pilot screen of yeast lifespan reduction project, restrictive growth control (AID 706;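 active = growth inhibition above a set limit, 3 SD over mean compound inhibition, in both replicates, cut at about 43% in these data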;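 also: modified DeaD lifespan yeast strain shifted to restrictive glucose medium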). As to conditions: OD615, 48 h, at 10 µM, stronger effect = higher value.
The nature of experiment [11]: viability gain of MRP-1-high H69AR cells under doxorubicin, pilot screen, MRP-1 activator project, CellTiter-Glo, duplicate (AID 807;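 active = viability increase at or above a cutoff of the median across tested compounds plus 3 SD, cut at about 8.5% in these data, passing the limit was not always enough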;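 also: compound pretreatment 18-22 h then 72 h combined with doxorubicin; 0% = doxorubicin alone and 100% = vehicle without doxorubicin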). As to conditions: H69AR viability with doxorubicin, CellTiter-Glo luminescence; at 10 µM; stronger effect = higher value.
The nature of experiment [12]: growth suppression of beta-catenin knockout HCT116, pilot screen, human colon tumor cells (AID 823;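 active = cell viability at or below a set limit in both duplicate runs, the limit being the all-compound median minus 4 SD, cut at about 23% in these data, passing the limit was not always enough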;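 also: 0% = wells killed by 20 µM Hyamine and 100% = untreated DMSO cell wells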). The note with it: CellTiter-Glo, 60 h, at 10 µM, stronger effect = lower value.
The nature of experiment [13]: growth suppression of PTEN-deleted HCT116, pilot screen, cell-based, HCT116 clonal line, CellTiter-Glo (AID 824;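 active = viability at or below 27.92% in each of two runs, the all-compound median minus 4 SD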;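 also: 0% = 20 µM Hyamine control and 100% = vehicle cell control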). The note with it: 60 h, at 10 µM, stronger effect = lower value.
Experiment [14] in a line: inhibitors of the yeast RAM network, pilot screen, dse1pr::URA3 reporter, 5-FOA selection (AID 869;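 active = inhibition over a set limit, the all-compound mean plus 3 SD, in both replicate runs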;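 also: 0% = DMSO wells with no growth and 100% = 10 µM 1-NA-PP1 with full growth; RAM network block rescues cells from 5-FOA so hits raise OD615 growth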). As to conditions: S. cerevisiae dse1pr::URA3 5-FOA growth, OD615, 2 d; at 10 µM; stronger effect = higher value; strain carries analog-sensitive mutant Cbk1 kinase.
The nature of experiment [15]: RAM signaling pathway blockade in yeast – S. cerevisiae, Pdr1DBD-CYC8 efflux-inhibited sensitized strain, primary screen (AID 1298;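 active = RAM network inhibition above 8.4% in each of two replicates, 3 SD over the compound average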;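 also: 0% = DMSO untreated cells without growth and 100% = 10 µM 1-NA-PP1 full growth; higher means more yeast growth rescued from 5-FOA killing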). As to conditions: S. cerevisiae cbk1-as DSE1-URA3 strain, 5-FOA growth OD615, 2 d; at 50 µM; stronger effect = higher value.
Where [16] appears, read: H69AR cells + 2 uM doxorubicin, measured here: viability with 2 uM doxorubicin, stronger effect = lower value.
[17] abbreviates: H69AR cells, compound alone cytotoxicity.

Structures are written as SMILES. Results filed as inconclusive are left out. Active and inactive are the calls of the source.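 The calls were made as follows, unless noted: active = viability at or under a set limit in both replicates, limit being median viability minus 3 SD (cut at about 48% in these data, passing the limit was not always enough); inconclusive = at or under the limit in just one replicate; inactive = at or above the limit in both replicates.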

Receptor tyrosine-protein kinase erbB-2 (Homo sapiens), sequence (P04626 whole entry, looked up): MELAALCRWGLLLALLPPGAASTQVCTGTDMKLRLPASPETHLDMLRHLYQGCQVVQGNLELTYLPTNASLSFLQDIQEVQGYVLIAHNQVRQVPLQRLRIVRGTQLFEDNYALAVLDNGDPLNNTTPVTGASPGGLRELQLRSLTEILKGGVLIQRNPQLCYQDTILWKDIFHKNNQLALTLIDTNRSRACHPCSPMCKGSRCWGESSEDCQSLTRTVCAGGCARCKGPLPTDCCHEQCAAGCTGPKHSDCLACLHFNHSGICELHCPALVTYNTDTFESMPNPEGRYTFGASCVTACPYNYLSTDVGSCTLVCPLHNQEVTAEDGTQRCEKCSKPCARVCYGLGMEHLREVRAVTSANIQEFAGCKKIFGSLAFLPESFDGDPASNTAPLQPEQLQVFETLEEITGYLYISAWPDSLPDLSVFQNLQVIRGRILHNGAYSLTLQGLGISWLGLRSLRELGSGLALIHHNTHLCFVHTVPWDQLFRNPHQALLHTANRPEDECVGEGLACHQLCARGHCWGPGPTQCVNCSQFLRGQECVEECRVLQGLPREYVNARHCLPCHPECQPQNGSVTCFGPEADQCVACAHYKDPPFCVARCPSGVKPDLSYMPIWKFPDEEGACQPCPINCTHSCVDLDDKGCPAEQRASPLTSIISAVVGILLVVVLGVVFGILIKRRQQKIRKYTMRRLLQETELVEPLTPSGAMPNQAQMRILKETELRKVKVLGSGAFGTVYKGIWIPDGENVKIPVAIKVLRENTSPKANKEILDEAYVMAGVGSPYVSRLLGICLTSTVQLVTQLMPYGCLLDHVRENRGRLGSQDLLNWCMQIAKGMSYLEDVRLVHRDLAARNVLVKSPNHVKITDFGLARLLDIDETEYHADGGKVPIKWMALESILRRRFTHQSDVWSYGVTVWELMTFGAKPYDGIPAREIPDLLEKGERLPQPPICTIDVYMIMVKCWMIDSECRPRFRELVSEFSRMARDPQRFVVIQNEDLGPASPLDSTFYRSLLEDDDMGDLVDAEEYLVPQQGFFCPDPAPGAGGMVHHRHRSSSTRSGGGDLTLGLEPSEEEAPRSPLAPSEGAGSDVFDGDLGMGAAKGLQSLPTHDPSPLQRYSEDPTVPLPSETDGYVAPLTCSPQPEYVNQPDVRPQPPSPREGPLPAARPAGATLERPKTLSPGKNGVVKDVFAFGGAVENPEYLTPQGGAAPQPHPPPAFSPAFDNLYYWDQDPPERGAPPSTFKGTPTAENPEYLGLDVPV

In the case of `COC(=O)CCC(=O)Nc1ccc(OC)cc1`, the viability in experiment [1] was 104%; in [3] it was 104% (inactive); in experiment [4], 121% (inactive); in experiment [5], 85.1% (inactive); in experiment [6] (setting [16]), 98.3%; in experiment [6] (setting [17]), 85.1%. Further, the viability in experiment [12] was 98.6% (inactive); in [13], 101% (inactive). The Her2 level in experiment [2] was 84% (inactive). Also, the differential viability (reversal) in [6] (H69AR cells + 2 uM doxorubicin) was -13.2% (inactive). Besides, the values for the inhibition in [7], in experiment [8] and in experiment [14] were -6.22% (inactive), 0.98% (inactive) and 0.605% (inactive), respectively. Further, the growth inhibition is -2.88% (inactive) in [9] and -6.16% (inactive) in experiment [10]. Moreover, the viability increase in experiment [11] was -1.06% (inactive). The RAM network inhibition in experiment [15] is 2.52% (inactive).

Consider `CCC(C)NC(=O)C1c2cc(OC)c(OC)cc2C(=O)N(C)C1c1ccc(OC)cc1` (stereo not given), for which the viability is 96% in [1]; 96% (inactive) in experiment [3]; 108% (inactive) in [4]; 108% (inactive) in experiment [5]; 97.6% in [6] (setting [16]); 108% in experiment [6] (setting [17]). Besides, the viability in [12] is 96% (inactive); in [13], 95.3% (inactive). In [2], the Her2 level is 90% (inactive). Besides, the differential viability (reversal) in experiment [6] (H69AR cells + 2 uM doxorubicin) was 10.2% (inactive). Also, the inhibition in [7] is -8.77% (inactive); in experiment [8], -10.2% (inactive); in experiment [14], 0.92% (inactive). In addition, the figures for the growth inhibition in [9] and in experiment [10] were -5.75% (inactive) and -9.85% (inactive), respectively. The viability increase in [11] is -1.38% (inactive). The RAM network inhibition in [15] is 0.81% (inactive).

Consider `O=P(O)(CN1CCCCCC1)CN1CCCCCC1`, for which the viability in experiment [1] was 93%; in experiment [3], 93% (inactive); in experiment [4], 96.6% (inactive); in experiment [5] it was 107% (inactive); in [6] (setting [16]), 99.2%; in [6] (setting [17]) it was 107%. Also, the viability was 98.3% (inactive) in experiment [12] and 105% (inactive) in [13]. In experiment [2], the Her2 level was 97.5% (inactive). Also, the differential viability (reversal) in experiment [6] (H69AR cells + 2 uM doxorubicin) is 7.6% (inactive). Further, the inhibition in experiment [7] is -2.84% (inactive); in experiment [8], -0.82% (inactive); in [14], 0.24% (inactive). Moreover, the growth inhibition in experiment [9] is -16.8% (inactive); in experiment [10], -8.96% (inactive). For the same compound, in experiment [11], the viability increase is 1.45% (inactive). Besides, the RAM network inhibition in experiment [15] is 4.85% (inactive).

Consider `CCOCCOc1nc2c(c(=O)n(C)c(=O)n2C)n1Cc1ccc(C)cc1`, for which the viability in experiment [1] was 83%; in [3], 83% (inactive); in experiment [4], 94.5% (inactive); in experiment [5], 90.8% (inactive); in [6] (setting [16]), 95.4%; in [6] (setting [17]) it was 90.8%. Also, the viability in experiment [12] was 82.3% (inactive); in experiment [13], 79% (inactive). In addition, the Her2 level in experiment [2] was 113% (inactive). The differential viability (reversal) in experiment [6] (H69AR cells + 2 uM doxorubicin) is -4.61% (inactive). Further, the inhibition is 0.27% (inactive) in experiment [7], 4.33% (inactive) in [8] and 2.64% (inactive) in [14]. In addition, the figures for the growth inhibition in experiment [9] and in [10] were 3.97% (inactive) and -4.73% (inactive), respectively. Further, the viability increase in experiment [11] was 0.37% (inactive). Moreover, the RAM network inhibition in experiment [15] was 2.08% (inactive).

For the compound `CCCn1cc(SCC(N)=O)c2ccccc21`, the viability is 86.5% in experiment [1]; 86.5% (inactive) in experiment [3]; 90.6% (inactive) in [4]; 91.2% (inactive) in experiment [5]; 105% in experiment [6] (setting [16]); 91.2% in experiment [6] (setting [17]). Moreover, the viability in experiment [12] was 100% (inactive); in experiment [13], 95.6% (inactive). In experiment [2], the Her2 level was 102% (inactive). Also, the differential viability (reversal) in experiment [6] (H69AR cells + 2 uM doxorubicin) is -13.4% (inactive). For the same compound, the inhibition is -4.93% (inactive) in experiment [7], 4.83% (inactive) in experiment [8] and 0.545% (inactive) in [14]. Further, the growth inhibition is -9.29% (inactive) in experiment [9] and -15.9% (inactive) in experiment [10]. Besides, the viability increase in experiment [11] is -1.96% (inactive). Moreover, the RAM network inhibition in experiment [15] is 0.42% (inactive).
